FUS yeast rescue = qHTS for Suppressors of FUS Proteinopathy: Primary screen using FUS-linked yeast assay | S. cerevisiae FUS-expressing, growth rescue, OD600, 24 h | Potency, µM (series often up to 76.6 µM), usual class: activators | 390,000 compounds, 0.24% hits | AID 1347120, 2019;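 further: plate controls were DMSO vehicle for no effect and reference control for full effect; nearly all actives have a fitted effect of over 55% in size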
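Yeast FUS proteinopathy model; galactose-induced FUS (2%), starting OD 0.005. Cpds in dilution series, 24hr, 30C, 99% humidity. Abs 600 nm growth. Pos ctrl CP55940 (top 92uM final); neg ctrl DMSO.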
TDP-43 yeast inh = qHTS of TDP-43 Inhibitors; TDP-43 expressing yeast growth rescue, BacTiter-Glo, 24 h; Potency, µM (series often up to 46.1 µM), for inactives: top-dose growth rescue (activation), usual class: activators; 410,000 compounds, 1.8% hits; AID 652104, 2013; further: % of control where 0% means no effect; nearly all actives have a fitted effect of over 50% in size
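Galactose-induced TDP-43 yeast, OD600=0.02, compound pinned; 24 hr, 30 deg C; BacTiter-Glo luminescence for growth. Inhibitors of TDP-43 toxicity read as activators.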
Abeta rescue = qHTS for compounds that reverse cellular toxicity of Amyloid beta (A-beta) peptide in yeast: Primary Screen; yeast expressing A-beta42, growth rescue, OD600, 48 h; response scale: 0% DMSO, 100% iron-clioquinol control; Potency, µM (titrated, usually from 46.1 µM), hits mostly activators; 410,000 compounds, 0.063% hits; further: nearly all actives have a fitted effect of over 55% in size
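Growth rescue measured by 600 nm absorbance after 48 h yeast culture at 30 C with compound. Values normalized between DMSO and an equimolar ferric chloride plus clioquinol control.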
aSyn rescue = qHTS of alpha-syn Inhibitors; Potency, µM (titrated, usually from 46.1 µM), without a hit: top-dose growth rescue (activation), hits mostly activators; Yeast expressing alpha-synuclein, growth rescue, BacTiter-Glo, 24 h; 370,000 compounds, 0.14% hits; further: % of control where 0% means no effect; nearly all actives have a fitted effect of over 65% in size
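Galactose-induced alpha-syn yeast (OD600=0.02, raffinose-pregrown) + pinned cpd, 24 hr, 30 deg C; growth by BacTiter-Glo luminescence. Growth restoration scores as activation.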
Mito fusion act = qHTS Assay for Small Molecule Inhibitors of Mitochondrial Division or Activators of Mitochondrial Fusion | S. cerevisiae fusion-defective mutant growth rescue, CellTiterGlo 48 h | Potency, µM (series often up to 46.1 µM), without a hit: at the highest dose growth rescue (activation), actives largely listed as activators | 320,000 compounds, 0.23% hits | AID 485298, 2010; further: % of control where 0% means no effect; nearly all actives have a fitted effect of over 45% in size
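Growth-rescue viability read-out: after 48 h at the non-permissive 37C in glycerol/ethanol YPEG, yeast mitochondrial fusion mutants are measured by CellTiterGlo luminescence; compounds (23 nl pinned per well) restoring growth score as division inhibitors or fusion activators.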
* marks the source's active call; other numbers are inactive results; [ ] = remark or other dose. Sampled rows, rich in hits. Any-hit rate of the full collection: about 2.2%. The call rests on the fitted dose curve; in most records, active means well fitted curve in the direction sought with a large enough effect; inconclusive means small, poorly fitted or top-dose-only effect, or another doubt; inactive means no such curve, though single readings can be large; an effect the other way counts as inactive or inconclusive. Potency means the concentration at half of the fitted maximal effect.

For O=C(c1cccs1)N1CCN(c2ccc([N+](=O)[O-])cc2F)CC1 the results were FUS yeast rescue inactive, TDP-43 yeast inh 21%, Abeta rescue inactive, aSyn rescue 2% and Mito fusion act 1%.
CCC(=O)N1CCc2cc(Br)cc(S(=O)(=O)CCC(=O)NCc3cccc(OC)c3)c21 was read as FUS yeast rescue inactive, TDP-43 yeast inh 14% and Abeta rescue inactive.
CCCCC(c1nnnn1CC1CCCO1)N1CCN(c2cc(Cl)ccc2C)CC1 (stereo not given) was read as TDP-43 yeast inh 18µM*, Abeta rescue inactive, aSyn rescue -14% and Mito fusion act 1%.
For CC(C)(C)C(=O)Nc1cc(-c2cccc(Br)c2)nn1-c1ccccc1 the results were FUS yeast rescue inactive, TDP-43 yeast inh 22µM* and Abeta rescue inactive.
Cn1/c(=N/N=C/c2ccc([N+](=O)[O-])cc2)sc2ccccc21 was read as Mito fusion act 7%.
Oc1cc2c(cc1CN1CCN(c3ncccn3)CC1)OCO2 was read as FUS yeast rescue inactive, TDP-43 yeast inh 2%, Abeta rescue inactive, aSyn rescue 1% and Mito fusion act 2%.
For Cn1ccc2c(-c3ccc(CO)cc3)cc3c(c21)C1CCC3C1 (stereo not given) the results were FUS yeast rescue inconclusive, TDP-43 yeast inh 35µM*, Abeta rescue inactive and aSyn rescue 14%.
CCOC(=O)c1sc(NC(=O)c2ccncc2)c(C#N)c1C was read as TDP-43 yeast inh -64%, Abeta rescue inactive, aSyn rescue -20% and Mito fusion act 11µM*.
Fc1ccc(-c2nc3ccc(Cl)cn3c2Cc2cccc(Cl)c2)cc1 was read as FUS yeast rescue inactive, TDP-43 yeast inh 25%, Abeta rescue inactive and aSyn rescue -1%.
`O=C(/C=C/c1ccccc1[N+](=O)[O-])OCC(=O)c1ccccc1` gave FUS yeast rescue inactive, TDP-43 yeast inh 20µM*, Abeta rescue inactive, aSyn rescue 10% and Mito fusion act -6%.
COc1ccc(C(=O)O/N=C(\C)c2cnccn2)cc1 was read as FUS yeast rescue inactive, TDP-43 yeast inh 18µM*, Abeta rescue inactive, aSyn rescue 8% and Mito fusion act 7%.
Screening Cc1ccc(-c2ccc(CN3C(C)C(=O)N(Cc4cn(Cc5ccco5)nn4)CCS3(=O)=O)cc2)cc1 (stereo not given) returned FUS yeast rescue inconclusive, TDP-43 yeast inh inconclusive, Abeta rescue inactive and aSyn rescue inconclusive.
Screening O=C(c1ccc2c(c1)OCO2)N1CCN(S(=O)(=O)c2ccc(Br)cc2Cl)CC1 returned FUS yeast rescue inactive, TDP-43 yeast inh 18µM*, Abeta rescue inactive, aSyn rescue 14% and Mito fusion act 19%.
`COc1ccc(N(CC(=O)NC2CCCCC2)C(=O)CCCC(=O)Nc2ccccn2)cc1` gave FUS yeast rescue inactive, TDP-43 yeast inh 21%, Abeta rescue inactive, aSyn rescue 0% and Mito fusion act 2%.
For O=C(C1COc2ccccc2O1)N1CCN(S(=O)(=O)c2cc(F)ccc2F)CC1 (stereo not given) the results were FUS yeast rescue inactive, TDP-43 yeast inh 28µM*, Abeta rescue inactive, aSyn rescue -2%[1.84 µM] and Mito fusion act 1%.
Screening CCc1ccc2c(-c3cccc(Cl)c3)nc(=O)n(CC)c2n1 returned aSyn rescue -1% and Mito fusion act 12µM*.
`Cc1ccc(S(=O)(=O)CCC(=O)Nc2ccc(OC(F)(F)F)cc2)cc1` gave FUS yeast rescue inactive, TDP-43 yeast inh 18% and Abeta rescue inactive.
`Cc1ccc(C23CC4CC(CC(NC(=O)NC(C)(C)CO)(C4)C2)C3)cc1` gave FUS yeast rescue inactive, TDP-43 yeast inh 22µM*, Abeta rescue inactive and Mito fusion act inconclusive.
Screening COc1cccc(CN(C)C(=O)c2ccc(NS(=O)(=O)c3ccc4[nH]c(=O)[nH]c4c3)cc2)c1OC returned TDP-43 yeast inh -4%, Abeta rescue inactive, aSyn rescue 2% and Mito fusion act 0%.
`Cn1nc(C(=O)N2CCN(c3ccc(Cl)cc3)CC2)c2c1-c1ccccc1S(=O)(=O)C2` gave FUS yeast rescue inconclusive, TDP-43 yeast inh inconclusive, Abeta rescue inactive, aSyn rescue 0% and Mito fusion act 21%.
For CC1CCN(S(=O)(=O)c2ccc3c(c2)N(CC(=O)NC(C)c2ccccc2)C(=O)CS3)CC1 (stereo not given) the results were FUS yeast rescue inactive, TDP-43 yeast inh 10% and Abeta rescue inactive.
Cc1ccc(C)c(CN2C(=O)c3ccccc3S(=O)c3ccc(C(=O)N4CCN(c5cccc(Cl)c5)CC4)cc32)c1 (stereo not given) was read as FUS yeast rescue 10µM*, TDP-43 yeast inh -30% and Abeta rescue inactive.
For C/C(=N\OC(=O)c1ccc(F)cc1)c1sc(-c2ccccc2)nc1C the results were FUS yeast rescue inactive, TDP-43 yeast inh 4%, Abeta rescue inactive[9.22 µM], aSyn rescue -3% and Mito fusion act -1%.
`CCC(=O)N1CCc2cc(CNS(=O)(=O)c3ccc(C(C)C)cc3)ccc21` gave FUS yeast rescue inactive, TDP-43 yeast inh 20µM* and Abeta rescue inactive.
C(=N\Nc1nc(N2CCCCCC2)nc(N2CCCCCC2)n1)/c1ccccc1 was read as FUS yeast rescue inactive, TDP-43 yeast inh 22µM*, Abeta rescue inactive, aSyn rescue -14% and Mito fusion act -4%.
Cc1cccc(C(=O)N2CCN=C2SCc2ccc([N+](=O)[O-])cc2)c1 was read as FUS yeast rescue inactive, TDP-43 yeast inh 10µM*, Abeta rescue inactive, aSyn rescue 4% and Mito fusion act -5%.
`COc1cccc(C(=O)NCCSCc2c(F)cccc2Cl)c1` gave FUS yeast rescue inactive, TDP-43 yeast inh 11µM*, Abeta rescue inactive, aSyn rescue 13% and Mito fusion act 3%.
Screening CCOC(=O)CNC(=O)C1CCCc2c1[nH]c1ccc(Cl)cc21 (stereo not given) returned FUS yeast rescue inactive, TDP-43 yeast inh 13µM*, Abeta rescue inconclusive, aSyn rescue 9% and Mito fusion act inconclusive.
Screening Cc1ccc(-c2noc(C3CCCN(C(=O)c4ccccc4Br)C3)n2)cc1 (stereo not given) returned FUS yeast rescue inactive, TDP-43 yeast inh 13µM*, Abeta rescue inactive, aSyn rescue 0% and Mito fusion act 7%.
`COc1ccc(C(=O)NC(=S)NNC(=O)c2ccc(C)cc2)cc1` gave FUS yeast rescue inactive, TDP-43 yeast inh 0%, Abeta rescue inconclusive and aSyn rescue 24%.

Source: PubChem BioAssay (National Center for Advancing Translational Sciences (NCATS))
